This is part of a sample that, as a whole, favours compounds with a hit. Of some 83,000 tested, about 20% had one in any assay.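 The endpoint reported here, percent growth, reads 100 for growth as untreated, 0 for no net growth and -100 for all cells dead.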 Unmarked numbers belong to inactive results. Calls of active or inactive are those of the source. Rule for the calls: active = growth percent below 10; inactive = the rest.
Each compound was assayed on BT-549 breast (assay: NCI-60 one-dose screen, 48 h (100 = growth as untreated, 0 = no growth, -100 = all killed)). Conditions: 10 µM unless noted.
Work on `Cc1ccc(S(=O)(=O)N2CCN(C(=O)CSc3nc4ccc(C)cc4[nH]3)CC2)cc1` yielded a growth of 106%.
For `CCCCc1ccc(C(N)=O)nc1`, the growth was 97.8%.
For `CC(=O)O[C@H]1CC[C@@]2(C)C(=CC[C@@H]3[C@@H]2CC[C@]2(C)C(c4cccnc4)=CC[C@@H]32)C1`, the growth was 63.4%.
Compound `COc1cnc2c(c1)C(=O)c1c-2n(CCCN2CCOCC2)c(=O)c2cc(F)ccc12` has a growth of 13.3%.
Work on `O=Cc1ccccc1C(=O)O` yielded a growth of 102%.
For `O=C(NCCNC(=O)Oc1cccc2ccccc12)Oc1cccc2ccccc12`, the growth was 105%.
In the case of `COc1ccc2cc(C3=CC(=O)CCC3)ccc2c1`, the growth is reported as 97.1%.
In the case of `COc1ccc(NS(=O)(=O)N2CCCCC2)cc1`, the growth is reported as 104%.
In the case of `[N-]=[N+]=NCc1ncc(-c2ccc(C(F)(F)F)cc2)c(NC2CCCCCC2)n1`, the growth is reported as 81.9% [50 µM].
Work on `O=C(CNC(=O)c1cccc2ccccc12)Nc1ccccc1Cc1ccccc1` yielded a growth of 40.3% [5 µM].
For `COc1ccc2c(c1)[n+](=O)c(/C=C/C(=O)c1cc(OC)c(OC)c(OC)c1)c(C)n2[O-]`, the growth was 73.3%.
Work on `O=C1NCCc2c1noc2-c1ccccc1` yielded a growth of 97%.
In the case of `Cc1sc2nc(N3CCCCC3)[nH]c(=O)c2c1C`, the growth is reported as 99.1%.
`CS(=O)(=O)N1CCN(Cc2cc3nc(-c4cccc5[nH]ncc45)nc(N4CCOCC4)c3s2)CC1` (tested in a mixture with another compound) showed a growth of 33.6%.
`C=CCN(/C=C/CN(CC=C)CC=C)CC=C` gave a growth of 100%.
`O=C(O)C1CCN(S(=O)(=O)c2ccc(-c3ccccc3)cc2)CC1` was tested, and the growth was 109%.
Compound `Cc1ccc(NC(=O)c2sc3nc4c(cc3c2N)C(=O)CCC4)cc1` has a growth of 86.4%.
For `Oc1c(Cl)cc(Oc2cc(Cl)c(O)c(CN3CCOCC3)c2)cc1CN1CCOCC1`, the growth was 96.5%.
In the case of `COC(=O)[C@H](CCCCNC(=O)OCc1ccccc1)NC(=O)[C@@H](NC(=O)Nc1cc(C(F)(F)F)cc(C(F)(F)F)c1)C(C)C`, the growth is reported as 47.1% [100 µM].
Work on `CCSc1nc(Nc2ccc(S(=O)(=O)Nc3ccon3)cc2)c(C#N)c(-c2cccc(Br)c2)n1` yielded a growth of 90.2%.
Compound `CCCCN1c2nc3ccccc3cc2Sc2cc3ccccc3nc21` has a growth of 97.1%.
With `COc1cc(/C=C\C(C)=N\Nc2ccccc2)ccc1O` the growth was 102%.
`O=c1[nH]c(SCc2ccccc2)nc2nc(Nc3ccc(NC(=S)Nc4ccccc4)cc3)nc(-c3ccc(O)cc3O)c12` showed a growth of 91.7%.
With `O=C(Oc1ccccc1)C(Br)C(Br)c1ccccc1` (stereo not given) the growth was 99.9%.
For `O=c1oc2c(cc1-c1ccc([N+](=O)[O-])cc1)C(O)Oc1ccccc1-2` (stereo not given), the growth was 97.1%.

What follows are compounds tested on MDA-MB-435 melanoma in the same assay as above. Conditions: 10 µM unless noted.
`CC(C)C[C@H](NC(=O)/C=C/Cn1ccc2ccccc2c1=O)B(O)O` was tested, and the growth was -44.3% (active).
In the case of `C[C@]12CCC(=O)C=C1CC[C@H]1[C@@H]3C[C@@H](O)[C@](O)(C(=O)CO)[C@@]3(C)C[C@H](O)[C@@]12F`, the growth is reported as 99.7%.
`CNNc1ncnc2c1cnn2-c1ccc(S(N)(=O)=O)cc1` showed a growth of 114%.
Compound `O=C(C(=O)c1cc(Br)ccc1O)c1cc(Br)ccc1O` has a growth of 49.8%.
With `COc1ccc(/C=C2\CCc3ccccc3C2=O)cc1` the growth was 9.53% (active).
Compound `CC(C)N(Cc1ccccc1)c1c(S)ssc1=S` has a growth of 11.8%.
`O=C1C=CC(=O)N1c1ccccn1` showed a growth of 116%.
Compound `COc1cccc(/C=N\NC(=O)c2ccncc2)c1O` has a growth of 83%.
In the case of `CN[C@@H]1C(OC2[C@H](O[C@H]3[C@H](O)[C@@H](O)[C@H](N=C(N)N)[C@@H](O)[C@@H]3N=C(N)N)OC(C)[C@]2(O)CO)OC(CO)C(O)C1O` (stereo not given in full), the growth is reported as 102%.
For `CC(C)Sc1nc(-c2ccc(Br)cc2)c(C#N)c(N2CCCCC2)n1`, the growth was 95.7%.
With `O=CN1N=C(c2ccc(Nc3ccnc4cc(Cl)ccc34)cc2)CC1c1ccc(Cl)cc1` (stereo not given) the growth was -19.6% (active).
Work on `O=C(O)c1ccc2cccnc2c1O` yielded a growth of 10.1%.
Work on `O=C(Nc1ccc2c(c1)C(=O)c1ccccc1-2)c1ccccc1` yielded a growth of 101%.
`Nc1ccccc1C#Cc1ccccc1C#Cc1ccc(OCCCCCCOc2ccc(C#Cc3ccccc3C#Cc3ccccc3N)cc2)cc1` gave a growth of 97.5%.
Compound `O=C(CC(C(=O)c1ccccc1)N1CCN(Cc2ccccc2)CC1)c1ccccc1` (stereo not given) has a growth of 109%.
`Cc1ccc(S(=O)(=O)N2CCN(C(=O)CSc3nc4ccc(C)cc4[nH]3)CC2)cc1` showed a growth of 109%.
Work on `CCCCc1ccc(C(N)=O)nc1` yielded a growth of 106%.
`CC(=O)O[C@H]1CC[C@@]2(C)C(=CC[C@@H]3[C@@H]2CC[C@]2(C)C(c4cccnc4)=CC[C@@H]32)C1` showed a growth of 34.5%.
For `COc1cnc2c(c1)C(=O)c1c-2n(CCCN2CCOCC2)c(=O)c2cc(F)ccc12`, the growth was -14.2% (active).
`O=Cc1ccccc1C(=O)O` was tested, and the growth was 96.6%.
Work on `O=C(NCCNC(=O)Oc1cccc2ccccc12)Oc1cccc2ccccc12` yielded a growth of 114%.
`COc1ccc2cc(C3=CC(=O)CCC3)ccc2c1` showed a growth of 93%.
For `COc1ccc(NS(=O)(=O)N2CCCCC2)cc1`, the growth was 116%.
`[N-]=[N+]=NCc1ncc(-c2ccc(C(F)(F)F)cc2)c(NC2CCCCCC2)n1` was tested, and the growth was 61.6% [50 µM].
With `O=C(CNC(=O)c1cccc2ccccc12)Nc1ccccc1Cc1ccccc1` the growth was -8.01% [5 µM] (active).
`COc1ccc2c(c1)[n+](=O)c(/C=C/C(=O)c1cc(OC)c(OC)c(OC)c1)c(C)n2[O-]` was tested, and the growth was 34.6%.
Compound `O=C1NCCc2c1noc2-c1ccccc1` has a growth of 106%.
Work on `Cc1sc2nc(N3CCCCC3)[nH]c(=O)c2c1C` yielded a growth of 103%.
In the case of `CS(=O)(=O)N1CCN(Cc2cc3nc(-c4cccc5[nH]ncc45)nc(N4CCOCC4)c3s2)CC1` (tested in a mixture with another compound), the growth is reported as 15.9%.
`C=CCN(/C=C/CN(CC=C)CC=C)CC=C` showed a growth of 105%.
`O=C(O)C1CCN(S(=O)(=O)c2ccc(-c3ccccc3)cc2)CC1` showed a growth of 120%.
`Cc1ccc(NC(=O)c2sc3nc4c(cc3c2N)C(=O)CCC4)cc1` showed a growth of 14.6%.
`Oc1c(Cl)cc(Oc2cc(Cl)c(O)c(CN3CCOCC3)c2)cc1CN1CCOCC1` was tested, and the growth was 101%.
In the case of `COC(=O)[C@H](CCCCNC(=O)OCc1ccccc1)NC(=O)[C@@H](NC(=O)Nc1cc(C(F)(F)F)cc(C(F)(F)F)c1)C(C)C`, the growth is reported as -86% [100 µM] (active).
With `CCSc1nc(Nc2ccc(S(=O)(=O)Nc3ccon3)cc2)c(C#N)c(-c2cccc(Br)c2)n1` the growth was 102%.
For `CCCCN1c2nc3ccccc3cc2Sc2cc3ccccc3nc21`, the growth was 151%.
In the case of `COc1cc(/C=C\C(C)=N\Nc2ccccc2)ccc1O`, the growth is reported as 69.7%.
In the case of `O=c1[nH]c(SCc2ccccc2)nc2nc(Nc3ccc(NC(=S)Nc4ccccc4)cc3)nc(-c3ccc(O)cc3O)c12`, the growth is reported as 104%.
In the case of `O=C(Oc1ccccc1)C(Br)C(Br)c1ccccc1` (stereo not given), the growth is reported as 94.5%.
Work on `O=c1oc2c(cc1-c1ccc([N+](=O)[O-])cc1)C(O)Oc1ccccc1-2` (stereo not given) yielded a growth of 89.3%.

From PubChem BioAssay (NCI)
